Where a chain is given by its changes, count along the chain named.
Columns and labels:
Experiment in all cases: PBM; 200 nM protein, PBS
Settings in all cases: dsDNA, one strand shown
PAX4 [1] = biological target: T1, PAX4 (Homo sapiens, UniProt O43316 9-242, R200K)
T1 sequence: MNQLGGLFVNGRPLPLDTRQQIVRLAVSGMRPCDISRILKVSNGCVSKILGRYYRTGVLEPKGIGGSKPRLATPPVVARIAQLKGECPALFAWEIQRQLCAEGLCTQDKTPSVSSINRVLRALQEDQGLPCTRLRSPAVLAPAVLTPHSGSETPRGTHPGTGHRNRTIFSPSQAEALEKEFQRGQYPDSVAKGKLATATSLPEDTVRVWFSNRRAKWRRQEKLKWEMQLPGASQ

PAX4 [2] = biological target: T2, PAX4 (Homo sapiens, UniProt O43316 9-242)
T2 sequence: T1 sequence with K192R

HOXB9 [3] = biological target: HOXB9 (Homo sapiens, UniProt P17482 171-250)
Sequence of HOXB9 (Homo sapiens, UniProt P17482 171-250) (P17482 171-250): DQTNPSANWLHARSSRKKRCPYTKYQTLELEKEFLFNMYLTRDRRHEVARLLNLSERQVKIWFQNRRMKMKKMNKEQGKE

ALX3 [4] = biological target: ALX3 (Homo sapiens, UniProt O95076 139-225, N203Q)
Sequence of ALX3 (Homo sapiens, UniProt O95076 139-225, N203Q) (O95076 139-225 N203Q): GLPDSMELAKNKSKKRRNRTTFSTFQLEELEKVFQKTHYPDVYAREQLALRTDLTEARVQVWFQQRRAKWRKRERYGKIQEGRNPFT

PAX4 [5] = biological target: T3, PAX4 (Homo sapiens, UniProt O43316 9-242, R200Q)
T3 sequence: T1 sequence with K192Q

PAX4 [6] = biological target: T4, PAX4 (Homo sapiens, UniProt O43316 9-242, F177V)
T4 sequence: T1 sequence with F169V, K192R

ALX3 [7] = biological target: ALX3 (Homo sapiens, UniProt O95076 139-225)
Sequence of ALX3 (Homo sapiens, UniProt O95076 139-225) (O95076 139-225): as the sequence (O95076 139-225 N203Q) above, with Q65N counted along it

PAX4 [8] = biological target: T5, PAX4 (Homo sapiens, UniProt O43316 9-242, F177Y)
T5 sequence: T1 sequence with F169Y, K192R

ALX3 [9] = biological target: ALX3 (Homo sapiens, UniProt O95076 139-225, L168Q)
Sequence of ALX3 (Homo sapiens, UniProt O95076 139-225, L168Q) (O95076 139-225 L168Q): as the sequence (O95076 139-225 N203Q) above, with L30Q, Q65N counted along it

HOXB9 [10] = biological target: HOXB9 (Homo sapiens, UniProt P17482 171-250, R186Q)
Sequence of HOXB9 (Homo sapiens, UniProt P17482 171-250, R186Q) (P17482 171-250 R186Q): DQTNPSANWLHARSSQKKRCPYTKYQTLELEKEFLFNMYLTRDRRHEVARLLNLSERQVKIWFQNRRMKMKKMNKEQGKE

ALX3 [11] = biological target: ALX3 (Homo sapiens, UniProt O95076 139-225, L168V)
Sequence of ALX3 (Homo sapiens, UniProt O95076 139-225, L168V) (O95076 139-225 L168V): as the sequence (O95076 139-225 N203Q) above, with L30V, Q65N counted along it

PAX4 [12] = biological target: T6, PAX4 (Homo sapiens, UniProt O43316 9-242, R227W)
T6 sequence: T1 sequence with K192R, R219W

ALX3 [13] = biological target: ALX3 (Homo sapiens, UniProt O95076 139-225, N203S)
Sequence of ALX3 (Homo sapiens, UniProt O95076 139-225, N203S) (O95076 139-225 N203S): as the sequence (O95076 139-225 N203Q) above, with Q65S counted along it

NKX2-6 [14] = biological target: T7, NKX2-6 (Homo sapiens, UniProt A6NCS4 118-204)
T7 sequence: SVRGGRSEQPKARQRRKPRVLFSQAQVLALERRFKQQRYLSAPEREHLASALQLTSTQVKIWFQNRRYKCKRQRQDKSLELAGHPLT

NKX2-6 [15] = biological target: T8, NKX2-6 (Homo sapiens, UniProt A6NCS4 118-204, F151L)
T8 sequence: T7 sequence with F34L

HOXD13 [16] = biological target: HOXD13 (Homo sapiens, UniProt P35453 263-343, T313R)
Sequence of HOXD13 (Homo sapiens, UniProt P35453 263-343, T313R) (P35453 263-343 T313R): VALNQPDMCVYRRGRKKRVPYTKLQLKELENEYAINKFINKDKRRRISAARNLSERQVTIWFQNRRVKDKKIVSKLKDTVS

HOXD13 [17] = biological target: HOXD13 (Homo sapiens, UniProt P35453 263-343)
Sequence of HOXD13 (Homo sapiens, UniProt P35453 263-343) (P35453 263-343): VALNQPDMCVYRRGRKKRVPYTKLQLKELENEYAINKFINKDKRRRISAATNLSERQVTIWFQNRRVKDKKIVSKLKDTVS

HOXD13 [18] = biological target: HOXD13 (Homo sapiens, UniProt P35453 263-343, T313A)
Sequence of HOXD13 (Homo sapiens, UniProt P35453 263-343, T313A) (P35453 263-343 T313A): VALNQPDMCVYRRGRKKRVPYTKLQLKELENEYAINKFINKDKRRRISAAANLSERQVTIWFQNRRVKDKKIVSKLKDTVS

**Q.** For CCCTAATA, which binding signal (PAX4 [1]) is on record?
**A.** The binding signal was 11.3 upbm affinity estimate (log intensity, higher = more binding, comparable within an allelic series).

**Q.** And the binding signal (PAX4 [2])?
**A.** The binding signal was 11.6 upbm affinity estimate (log intensity, higher = more binding, comparable within an allelic series).

**Q.** What about the binding signal (HOXB9 [3]) of the same sequence?
**A.** Its binding signal is 10.3 upbm affinity estimate (log intensity, higher = more binding, comparable within an allelic series).

**Q.** And the binding signal (ALX3 [4])?
**A.** Its binding signal is 8.25 upbm affinity estimate (log intensity, higher = more binding, comparable within an allelic series).

**Q.** What about the binding signal (PAX4 [5]) of the same sequence?
**A.** The binding signal was 11.2 upbm affinity estimate (log intensity, higher = more binding, comparable within an allelic series).

**Q.** And the binding signal (PAX4 [6])?
**A.** Its binding signal is 10.2 upbm affinity estimate (log intensity, higher = more binding, comparable within an allelic series).

**Q.** What about the binding signal (ALX3 [7]) of the same sequence?
**A.** The binding signal was 10.9 upbm affinity estimate (log intensity, higher = more binding, comparable within an allelic series).

**Q.** What about the binding signal (PAX4 [8]) of the same sequence?
**A.** Its binding signal is 10.5 upbm affinity estimate (log intensity, higher = more binding, comparable within an allelic series).

**Q.** And the binding signal (ALX3 [9])?
**A.** The binding signal was 8.97 upbm affinity estimate (log intensity, higher = more binding, comparable within an allelic series).

**Q.** What about the binding signal (HOXB9 [10]) of the same sequence?
**A.** Its binding signal is 10.2 upbm affinity estimate (log intensity, higher = more binding, comparable within an allelic series).

**Q.** What about the binding signal (ALX3 [11]) of the same sequence?
**A.** Its binding signal is 8.89 upbm affinity estimate (log intensity, higher = more binding, comparable within an allelic series).

**Q.** And the binding signal (PAX4 [12])?
**A.** Its binding signal is 10.6 upbm affinity estimate (log intensity, higher = more binding, comparable within an allelic series).

**Q.** And the binding signal (ALX3 [13])?
**A.** Its binding signal is 8.32 upbm affinity estimate (log intensity, higher = more binding, comparable within an allelic series).

**Q.** Which results are given for CTAATAAC?
**A.** binding signal (PAX4 [1]): 11.1 upbm affinity estimate (log intensity, higher = more binding, comparable within an allelic series); binding signal (PAX4 [2]): 11.3 upbm affinity estimate (log intensity, higher = more binding, comparable within an allelic series); binding signal (PAX4 [5]): 11.1 upbm affinity estimate (log intensity, higher = more binding, comparable within an allelic series); binding signal (PAX4 [6]): 10.4 upbm affinity estimate (log intensity, higher = more binding, comparable within an allelic series)

**Q.** With CCAGGAGC as the sequence, how does the binding signal (PAX4 [1]) read?
**A.** Its binding signal is 9.4 upbm affinity estimate (log intensity, higher = more binding, comparable within an allelic series).

**Q.** What about the binding signal (PAX4 [2]) of the same sequence?
**A.** The binding signal was 9.35 upbm affinity estimate (log intensity, higher = more binding, comparable within an allelic series).

**Q.** What about the binding signal (NKX2-6 [14]) of the same sequence?
**A.** Its binding signal is 9.22 upbm affinity estimate (log intensity, higher = more binding, comparable within an allelic series).

**Q.** And the binding signal (PAX4 [5])?
**A.** Its binding signal is 9.51 upbm affinity estimate (log intensity, higher = more binding, comparable within an allelic series).

**Q.** What about the binding signal (PAX4 [6]) of the same sequence?
**A.** Its binding signal is 9.26 upbm affinity estimate (log intensity, higher = more binding, comparable within an allelic series).

**Q.** And the binding signal (PAX4 [8])?
**A.** Its binding signal is 9.24 upbm affinity estimate (log intensity, higher = more binding, comparable within an allelic series).

**Q.** What about the binding signal (NKX2-6 [15]) of the same sequence?
**A.** Its binding signal is 9.26 upbm affinity estimate (log intensity, higher = more binding, comparable within an allelic series).

**Q.** And the binding signal (PAX4 [12])?
**A.** Its binding signal is 9.32 upbm affinity estimate (log intensity, higher = more binding, comparable within an allelic series).

**Q.** What does the source list for GCCCCACC?
**A.** binding signal (PAX4 [1]): 9.5 upbm affinity estimate (log intensity, higher = more binding, comparable within an allelic series); binding signal (PAX4 [2]): 9.33 upbm affinity estimate (log intensity, higher = more binding, comparable within an allelic series); binding signal (HOXD13 [16]): 9.66 upbm affinity estimate (log intensity, higher = more binding, comparable within an allelic series); binding signal (PAX4 [5]): 9.38 upbm affinity estimate (log intensity, higher = more binding, comparable within an allelic series); binding signal (HOXD13 [17]): 9.74 upbm affinity estimate (log intensity, higher = more binding, comparable within an allelic series); binding signal (PAX4 [6]): 9.19 upbm affinity estimate (log intensity, higher = more binding, comparable within an allelic series); binding signal (PAX4 [8]): 9.3 upbm affinity estimate (log intensity, higher = more binding, comparable within an allelic series); binding signal (HOXD13 [18]): 9.8 upbm affinity estimate (log intensity, higher = more binding, comparable within an allelic series); binding signal (PAX4 [12]): 9.4 upbm affinity estimate (log intensity, higher = more binding, comparable within an allelic series)

Source: article PMC11006913
